An excerpt weighted towards active compounds, which were near 2.5% of everything screened.
EBV LMP1 NFkB: inhibitors of Epstein-Barr LMP1-induced NF-kappaB reporter; actives 0.69% (n = 350,000); AID 504558; LMP1-induced NF-kappaB luciferase reporter cells, luminescence; inhibition, % at 12.5 µM; in the data active = inhibition above about 41%; inconclusive = no clear call, values can overlap the other calls;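 also: 0% = neutral control wells and 100% = reference inhibitor control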
TWEAK Fn14 block: inhibitors of TWEAK-Fn14 interaction signaling. inhibition, % at 10 µM. actives 2% (n = 360,000). TWEAK-stimulated Fn14 reporter cells, luciferase luminescence, 8 h; in the data active = inhibition above about 50%
EWS-Fli block: inhibitors of EWS/Fli oncoprotein transcriptional activity; A673 NR0B1-luciferase reporter, viability-normalised; inhibition, % at 12.6 µM; actives 0.67% (n = 350,000); AID 651661;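 active = mean inhibition of at least 50% after viability correction, with every replicate also passing that limit; inconclusive = mean reaches 50% but only one of two replicates passes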;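 also: firefly luciferase signal divided by Alamar Blue viability fluorescence both relative to DMSO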
LGR2 antag: inhibitors of bursicon-induced Drosophila LGR2 receptor cAMP signaling; HEK293 LGR2, CRE-luciferase, bursicon-stimulated, 4 h; inhibition, % at 9.99 µM; actives 0.35% (n = 380,000);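 active = drop in luminescence signal, shown as inhibition above about 50% in the replicate tests, limit read from the data, passing the limit was not always enough; inconclusive = probably only some replicates passing the limit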;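 also: agonist challenge used bursicon conditioned medium at about half maximal strength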
TROY NFkB inh: inhibitors of TROY-dependent NF-kB signaling | actives 0.98% (n = 360,000) | inhibition, % at 10 µM | AID 1347056 | Q293 LMP1-TROYcd NF-kB luciferase reporter, 4 h;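 active = compounds whose plate-normalised and pattern-corrected inhibition of the luciferase reporter signal at the single screening dose is 50% or more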
* = called active by the depositor; u = inconclusive; x = not tested or not shown.

SMILES | EBV LMP1 NFkB | TWEAK Fn14 block | EWS-Fli block | LGR2 antag | TROY NFkB inh
CCOC(=O)C(C(C)=O)c1c(Br)c(O)c(O)c2c(C(=O)c3ccc(C)cc3)coc12 (stereo not given) | -6 | 76* | x | 24 | 11
Cc1ccccc1-c1cnc2c(c1)C(=O)N([C@H](C)CO)C[C@H](C)[C@@H](CN(C)Cc1cncnc1)O2 | x | x | 1 | 9 | x
O=[N+]([O-])c1cc(CN2CCN(c3ccccc3)CC2)c(O)c2ncccc12 | 80* | 7 | 29 | 31 | 10
O=C(Nc1ccc(-c2nc3ccccc3s2)cc1)c1cc(-n2cnnc2)ccc1Cl | 11 | 95* | -10 | -1 | 53*
O=C(/C=C/c1ccccc1)NC(NC(=S)Nc1cccc(O)c1)C(Cl)(Cl)Cl (stereo not given) | 6 | 56* | x | 17 | 47
CC(=O)N(C)c1ccc(C=C2C=Cc3ccccc32)cc1 | 3 | 79* | 22 | 4 | 71*
O=C(CN1CCOCC1)NCC[C@@H]1CC[C@@H](NS(=O)(=O)c2ccc(Cl)cc2)[C@@H](CO)O1 | x | x | 1 | -7 | x
C[C@H]1CN([C@@H](C)CO)C(=O)c2cc(-c3ccc(F)cc3)cnc2O[C@H]1CN(C)CC1CCCCC1 | x | x | -14 | -6 | x
O=C(c1ccc([N+](=O)[O-])cc1)N1CCSC1c1ccccc1Cl (stereo not given) | 8 | -1 | 10 | 13 | 0
C[C@@H]1CN([C@@H](C)CO)C(=O)CCCn2cc(nn2)CO[C@@H]1CN(C)C | x | x | -1 | 2 | x
Cc1ccc(F)cc1S(=O)(=O)N[C@@H]1CCN(C(=O)c2ccc(OC(C)C)cc2)C1 | x | x | -1 | x | x
COc1cccc(CNC(=O)C[C@@H]2CC[C@H](NC(=O)C3CCOCC3)[C@H](CO)O2)c1 | x | x | -3 | 7 | x
CCCCN(C)C(=O)c1cc2cc3ccc(OC)cc3nc2s1 | -9 | 74* | x | x | 25
COc1ccccc1C(=O)COC(=O)c1ccc(-n2cnnn2)cc1 | 3 | -26 | -4 | -5 | -32
COc1ccc(-c2cc(=O)oc3cc(OC(=O)C4CCCCC4)ccc23)cc1 | 11 | 54* | -12 | 11 | 22
O=C1C=C(c2cc3ccccc3s2)CCC1 | 51* | -19 | -103 | -52 | -37
CC1(C)CC(NC(=O)c2ccc(F)cc2)CC(C)(C)N1 | -7 | 3 | -2 | -16 | -1
COc1ccc(/C(N)=N/OC(=O)c2cccs2)cc1 | -11 | 43 | -92 | 70* | 22
O=C(N=c1nc2ccccn2s1)c1ccccc1 | 9 | 95* | x | x | 59*
CCC(=O)N1C[C@H]2[C@@H](c3ccccc31)[C@H](CO)N2Cc1cc(F)ccc1F | x | x | 0 | -15 | x
CO[C@@H]1CN(C)C(=O)c2ccc(NC(C)=O)cc2OC[C@@H](C)N(Cc2cc(-c3ccccc3)on2)C[C@H]1C | x | x | -4 | -3 | x
CNC[C@@H]1OCCCC[C@H](C)Oc2ccc(NC(=O)Nc3ccccc3)cc2C(=O)N([C@@H](C)CO)C[C@@H]1C | x | x | -1 | 2 | x
COc1ccc2c(c1OC)C(=O)OC2C/C(=N\NC(N)=O)c1ccccc1 (stereo not given) | 2 | 3 | 6 | 1 | -11
COc1ccc(NC(=O)C[C@H]2C(=O)N(CCc3ccccc3)C[C@@H]2c2ccc(OC)cc2)cc1 | 44* | -2 | -20 | -11 | -14
C=CCNC(=O)[C@H]1[C@@H]2C(=O)O[C@@H](c3ccccc3)[C@@H](c3ccccc3)N2[C@@H](c2ccc(OCCO)cc2)[C@]12C(=O)Nc1ccc(C#CCC(C(=O)OC)C(=O)OC)cc12 | x | x | 50 | x | x
SMILES | EBV LMP1 NFkB | TWEAK Fn14 block | EWS-Fli block | LGR2 antag | TROY NFkB inh
COc1ccc(C(=O)NCCn2cc(SCC(=O)N3CCOCC3)c3ccccc32)cc1 | -8 | 34 | x | -16 | 67*
COc1ccc(C(=O)/C=C/c2ccc(O)cc2)c(O)c1C/C=C(\C)CCC=C(C)C | -20 | -2 | 26 | x | -17
Nc1nc(Cl)cc(N2CCC(c3cc(-c4ccc(Cl)cc4)n[nH]3)CC2)n1 | -8 | 94* | 11 | 28 | 40
Cc1ccc(Sc2c([N+](=O)[O-])c(=O)n(C)c3ccccc23)cc1 | 2 | -102 | 17 | -2 | 68*
O=C(Nc1ccccc1)C1=C(c2ccccc2)S(=O)(=O)CCS1(=O)=O | 72* | 88* | 40 | 100* | 87*
CN(C)CC(C(=O)c1ccccc1)c1ccccc1 (stereo not given) | 78* | 79* | x | x | 33
CC(C)CC#Cc1ccc2c(c1)O[C@H](CN(C)C(=O)c1ccccn1)[C@H](C)CN([C@H](C)CO)S2(=O)=O | x | x | 11 | -4 | x
Clc1ccc(-n2ncc3c(NCCN4CCOCC4)ncnc32)cc1 | 20 | 83* | x | x | 67*
COc1ccccc1-c1c(C)c(C)nc(N)c1C#N | -19 | -2 | x | x | -10

Screening data (PubChem)
